High-throughput results as filed in PubChem.
An excerpt weighted towards active compounds, which were near 2.3% of everything screened.
USP1 inh – USP1/UAF1 (human) deubiquitinase inhibition | O94782 | recombinant USP1/UAF1, Ub-Rhodamine cleavage fluorescence | 0.23% of 390,000 active | Potency, µM (top dose mostly 57.1 µM), for inactives: at the top dose activity change, negative = inhibition, actives largely listed as inhibitors | AID 743255; also: potency is read from the fitted curve at half-maximal effect; nearly all actives have a fitted effect of over 60% in size
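Step one: compound is pinned into 1nM USP1/UAF1 in HEPES pH 7.8 buffer with TCEP. Step two: 15 min room-temperature incubation. Step three: Ub-Rho (150nM final) starts cleavage, tracked by fluorescence over six one-minute reads.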
FBPA coupling cs – counter-screen for Giardia aldolase inhibitors: coupling enzyme system; coupling enzyme system counterscreen, AmpLite Red fluorescence; activity change, negative = inhibition, % at 58.2 µM, hits read low; 0.67% of 290,000 active; AID 2472; in the data active = activity change below about -30%
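Coupling enzymes only (glyceraldehyde-3-phosphate) + compound, at 57.5 uM final, 10 min RT; add substrate/coupling/AmpLite Red mix, 20 min RT; fluorescence ex 525/em 598 nm. Actives flag coupling-system interference.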
Tau fluor cs – counter-screen for tau fibril formation inhibitors; 0.93% of 280,000 active; tau K18 P301L Alexa594 fluorescence, heparin fibrillization; Potency, µM (titrated, usually from 57.7 µM), for inactives: top-dose activity change, negative = decrease; also: potency is read from the fitted curve at half-maximal effect; nearly all actives have a fitted effect of over 55% in size
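Human K18 P301L tau (15 uM unlabeled plus 0.24 uM Alexa 594-labeled, final) in 100 mM sodium acetate pH 7 was mixed with compound and 20 uM heparin and incubated 6 hr at 37 C.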
Tau FP inhib – blocks human tau fibril formation measured by polarization; K18 P301L tau heparin fibrillization, Alexa594 FP, 6 h; AID 1468; 0.39% of 280,000 active; P10636; Potency, µM (series often up to 57.7 µM), for inactives: top-dose activity, negative = inhibition, actives largely listed as inhibitors; also: potency is read from the fitted curve at half-maximal effect; nearly all actives have a fitted effect of over 55% in size
Target sequence (P10636 561-689 P618L limits assumed): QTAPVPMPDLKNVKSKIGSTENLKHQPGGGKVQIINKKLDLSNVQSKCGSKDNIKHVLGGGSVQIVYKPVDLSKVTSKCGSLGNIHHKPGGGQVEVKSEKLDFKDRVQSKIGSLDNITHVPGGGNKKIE
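Heparin (20 uM) drove fibril formation of recombinant tau K18 P301L, 15 uM unlabeled with 0.24 uM Alexa 594 label, for 6 hr at 37 C in 100 mM sodium acetate pH 7. Fluorescence polarization (555/632 nm) read 1 hr after 30 uM ThT.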
Tau fibril ThT – tau fibrillization inhibition (ThT binding); 2.1% of 270,000 active; Potency, µM (titrated, usually from 57.4 µM), inactives show at the top dose activity, negative = inhibition, actives largely listed as inhibitors; recombinant tau K18 P301L, heparin-induced fibrillization, ThT fluorescence; P10636; also: potency is read from the fitted curve at half-maximal effect; nearly all actives have a fitted effect of over 55% in size
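ThT emission at 510 nm, taken 1 hr after adding 30 uM dye, quantifies aggregates formed when 20 uM heparin acts on human tau K18 P301L for 6 hr at 37 C.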
* hit, by the source's call; ? = inconclusive; nt = not tested or not shown; [ ] = remark or other dose. Unless noted, calls follow the shape of the dose curve; as a rule, active = well fitted curve in the direction sought with a large enough effect; inconclusive = small, poorly fitted or top-dose-only effect, or another doubt; inactive = no such curve, though single readings can be large; an effect the other way counts as inactive or inconclusive. % is scaled to controls: 0 for no effect and ±100 for the full control effect.

SMILES	USP1 inh	FBPA coupling cs	Tau fluor cs	Tau FP inhib	Tau fibril ThT
CCOC(=O)C1CCN(c2nc3cc(OC)ccc3cc2C#N)CC1	-21%	-8	-17%	1%	?
COCCNc1ccnc(-c2ccccc2CN(C)C)n1	nt	1	-7%	-10%	-2%
COc1ccc2nc(N3CCCCC3)c(C#N)cc2c1	-4%	-33*	-18%	4%	-7%
O=C(NCc1ccco1)/C(=C\c1ccc(F)cc1)NC(=O)c1ccco1	-7%	-1	nt	nt	nt
O=[N+]([O-])c1ccc(NC(=S)NCCc2ccc(F)cc2)cc1	-14%	-1	14µM*[quencher]	?	?
COCCN1C(=O)/C(=C/c2ccc(N3CCCC3)cc2C)SC1=S	?	-2	-13%	?	7.1µM*
Cc1cccc(NC(=O)c2ccccc2O)c1C	-10%	-32*	-10%	5%	-12%
CCc1ccc(NC(=O)CN2C(=O)C(c3ccc(C)cc3)=NC23CCCCC3)cc1	-24%	nt	-11%	-15%	0%
Cc1ccc(C2=N/C(=C\c3c(C)nn(-c4ccccc4)c3N3CCCC3)C(=O)O2)cc1	-18%	1	-16%	2%	13µM*
CC(=O)OCC(NC(=O)C(COCc1ccccc1)NC(=O)OC(C)(C)C)C1OC(n2ccc(=O)[nH]c2=O)C(OC(C)=O)C1OC(C)=O (configuration not stated)	nt	2	nt	nt	nt
CCC1=NN2C(=N)/C(=C\c3ccc(OCc4cc(=O)n5nc(CC)sc5n4)c(OC)c3)C(=O)N=C2S1	2%	2	-22%	-11%	11µM*
O=C1C(NS(=O)(=O)c2cccs2)=C(N2CCN(c3ccccc3)CC2)C(=O)c2ccccc21	?	-33*	?	?	6.3µM*
CO[C@H]1COC(=O)[C@H]2CCCN2C(=O)C/C=C\[C@@H](C)[C@H](OC)COC(=O)[C@@H](OCc2ccccc2)/C=C\[C@@H]1C	nt	0	-5%[11.6 µM]	-3%[11.6 µM]	-9%[11.5 µM]
CC(=O)c1ccc(NC(=O)Cn2c(=O)nc(-c3ccccc3)c3cc(Cl)ccc32)cc1	-15%	nt	-17%	-8%	-15%
CCCCN1C(=O)/C(=C(/C#N)C(=O)N2CCCC2)c2ccccc21	4%	-6	-7%	-12%	?
COc1ccc(C2CC(c3ccccc3)=NN2c2ccc(C(N)=O)cc2)cc1 (configuration not stated)	0%	0	nt	nt	nt
Nc1c(C(=O)Nc2ccccc2Cl)c2ccccn2c1C(=O)c1ccc(Cl)cc1	6%	nt	-29%	-12%	?
COc1ccc(-c2[nH]n(-c3ccc([N+](=O)[O-])cc3)c(=O)c2C=NCc2ccc(F)cc2)cc1	-3%	0	-30%	1%	?
Cc1ccc2nc(/C(C#N)=C/c3ccc(-c4cccc([N+](=O)[O-])c4)o3)[nH]c2c1	-15%	-1	?	-5%	1.4µM*
Cc1ccc(Nc2cc(C)c3c(O)cccc3n2)cc1C	-11%	-37*	14µM*[quencher]	?	nt
Nc1cc2nsnc2cc1Br	4.5µM*	-32*	?	?	8.9µM*
COc1cc(NS(=O)(=O)c2ccc3[nH]c4c(c3c2)CCCC4)cc(OC)c1OC	-17%	nt	?	18%	-13%
CN(C)c1ccc(C(=O)Nc2nc3c(s2)CCCC3)cc1	-31%	-9	?	5%	7.9µM*
CCOC(=O)c1c(NC(=O)c2ccco2)n(C2CCCCC2)c2nc3ccccc3nc12	16µM*	-15	-29%	?	18µM*
O=C(/C=C\c1ccco1)NC(=S)Nc1ccccc1O	-23%	-1	?	-16%	20µM*
CCOC(=O)CC(=O)COc1nc2cc3c(nc2o1)CCCC3	-16%	-1	nt	nt	nt
Cc1c(C(=O)Nc2ccc(F)cc2F)sc2nc3n(c(=O)c12)N=C(c1ccccc1)CS3	-18%	nt	-10%	-1%	-2%
